According to the supplement of paper PMC6992640:

What follows are compounds tested on WHIM30 (cells of a triple-negative basal-like breast cancer xenograft) (assay: cell viability of combination (% of vehicle); higher = less cytotoxic). Conditions: 1 µM; 72 h; partner dose: 10 nM.
Procedure: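 PDX cells were treated for 72 h with each drug at 1 µM plus carfilzomib (10 nM; 100 nM for WHIM2). Luciferase viability is expressed as percent of vehicle.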

SMILES	cell viability of combination
CCOc1cc2ncc(C#N)c(Nc3ccc(OCc4ccccn4)c(Cl)c3)c2cc1NC(=O)C=CCN(C)C [Neratinib (HKI-272)] + CC(C)C[C@H](NC(=O)[C@H](CCc1ccccc1)NC(=O)CN1CCOCC1)C(=O)N[C@@H](Cc1ccccc1)C(=O)N[C@@H](CC(C)C)C(=O)[C@@]1(C)CO1 [Carfilzomib]	17.5
CO[C@H]1C[C@@H]2CC[C@@H](C)[C@@](O)(O2)C(=O)C(=O)N2CCCC[C@H]2C(=O)O[C@H]([C@H](C)C[C@@H]2CC[C@@H](O)[C@H](OC)C2)CC(=O)[C@H](C)/C=C(\C)[C@@H](O)[C@@H](OC)C(=O)[C@H](C)C[C@H](C)/C=C/C=C/C=C/1C [Rapamycin (Sirolimus)] + CC(C)C[C@H](NC(=O)[C@H](CCc1ccccc1)NC(=O)CN1CCOCC1)C(=O)N[C@@H](Cc1ccccc1)C(=O)N[C@@H](CC(C)C)C(=O)[C@@]1(C)CO1 [Carfilzomib]	25.8
Nc1c(CC(=O)[O-])cccc1C(=O)c1ccccc1.O.[Na+] [Amfenac Sodium Monohydrate] + CC(C)C[C@H](NC(=O)[C@H](CCc1ccccc1)NC(=O)CN1CCOCC1)C(=O)N[C@@H](Cc1ccccc1)C(=O)N[C@@H](CC(C)C)C(=O)[C@@]1(C)CO1 [Carfilzomib]	23.7
C=C1C(=CC=C2CCCC3(C)C2CCC3C(C)C=CC(C)C(C)C)CC(O)CC1O (stereo not given) [Doxercalciferol] + CC(C)C[C@H](NC(=O)[C@H](CCc1ccccc1)NC(=O)CN1CCOCC1)C(=O)N[C@@H](Cc1ccccc1)C(=O)N[C@@H](CC(C)C)C(=O)[C@@]1(C)CO1 [Carfilzomib]	17
CC1=C(C(=O)OC(C)C)C(c2cccc([N+](=O)[O-])c2)C(C(=O)OC2CN(C(c3ccccc3)c3ccccc3)C2)=C(N)N1 (stereo not given) [Azelnidipine] + CC(C)C[C@H](NC(=O)[C@H](CCc1ccccc1)NC(=O)CN1CCOCC1)C(=O)N[C@@H](Cc1ccccc1)C(=O)N[C@@H](CC(C)C)C(=O)[C@@]1(C)CO1 [Carfilzomib]	14.5
C[C@H]1O[C@@H](O[C@H]2[C@@H](O)C[C@H](O[C@H]3[C@@H](O)C[C@H](O[C@H]4CC[C@@]5(C)[C@H](CC[C@@H]6[C@@H]5C[C@@H](O)[C@]5(C)[C@@H](C7=CC(=O)OC7)CC[C@]65O)C4)O[C@@H]3C)O[C@@H]2C)C[C@H](O)[C@@H]1O [Digoxin] + CC(C)C[C@H](NC(=O)[C@H](CCc1ccccc1)NC(=O)CN1CCOCC1)C(=O)N[C@@H](Cc1ccccc1)C(=O)N[C@@H](CC(C)C)C(=O)[C@@]1(C)CO1 [Carfilzomib]	4.55
CCOc1cc2ncc(C#N)c(Nc3ccc(F)c(Cl)c3)c2cc1NC(=O)C=CCN(C)C [Pelitinib (EKB-569)] + CC(C)C[C@H](NC(=O)[C@H](CCc1ccccc1)NC(=O)CN1CCOCC1)C(=O)N[C@@H](Cc1ccccc1)C(=O)N[C@@H](CC(C)C)C(=O)[C@@]1(C)CO1 [Carfilzomib]	5.92
CCc1c(Cl)c(O)c(Cl)c(O)c1C(=O)OC1C(C)OC(OCC2=CC=CCC(O)C(C)=CC(CC)C(OC3OC(C)(C)C(OC(=O)C(C)C)C(O)C3O)C(C)=CC(C)=CCC(C(C)O)OC2=O)C(OC)C1O (stereo not given) [Fidaxomicin] + CC(C)C[C@H](NC(=O)[C@H](CCc1ccccc1)NC(=O)CN1CCOCC1)C(=O)N[C@@H](Cc1ccccc1)C(=O)N[C@@H](CC(C)C)C(=O)[C@@]1(C)CO1 [Carfilzomib]	21.2
CC(=O)C1(O)Cc2c(O)c3c(c(O)c2C(OC2CC(N)C(O)C(C)O2)C1)C(=O)c1ccccc1C3=O.Cl (stereo not given) [Idarubicin HCl] + CC(C)C[C@H](NC(=O)[C@H](CCc1ccccc1)NC(=O)CN1CCOCC1)C(=O)N[C@@H](Cc1ccccc1)C(=O)N[C@@H](CC(C)C)C(=O)[C@@]1(C)CO1 [Carfilzomib]	5.43
C=CC(=O)N1CCC(Oc2cc3c(Nc4ccc(Cl)c(Cl)c4F)ncnc3cc2OC)CC1 [Poziotinib] + CC(C)C[C@H](NC(=O)[C@H](CCc1ccccc1)NC(=O)CN1CCOCC1)C(=O)N[C@@H](Cc1ccccc1)C(=O)N[C@@H](CC(C)C)C(=O)[C@@]1(C)CO1 [Carfilzomib]	8.92
CC(C)(C)c1ccc(C(=O)CCCN2CCC(OC(c3ccccc3)c3ccccc3)CC2)cc1 [Ebastine] + CC(C)C[C@H](NC(=O)[C@H](CCc1ccccc1)NC(=O)CN1CCOCC1)C(=O)N[C@@H](Cc1ccccc1)C(=O)N[C@@H](CC(C)C)C(=O)[C@@]1(C)CO1 [Carfilzomib]	15.8
CC[C@@H]1/C=C(\C)C[C@H](C)C[C@H](OC)[C@H]2O[C@@](O)(C(=O)C(=O)N3CCCC[C@H]3C(=O)O[C@H](/C(C)=C/[C@@H]3CC[C@H](Cl)[C@H](OC)C3)[C@H](C)[C@@H](O)CC1=O)[C@H](C)C[C@@H]2OC [Pimecrolimus] + CC(C)C[C@H](NC(=O)[C@H](CCc1ccccc1)NC(=O)CN1CCOCC1)C(=O)N[C@@H](Cc1ccccc1)C(=O)N[C@@H](CC(C)C)C(=O)[C@@]1(C)CO1 [Carfilzomib]	11.7
CCN(CC)CCNC(=O)c1c(C)[nH]c(C=C2C(=O)Nc3ccc(F)cc32)c1C.O=C(O)CC(O)C(=O)O [Sunitinib malate] + CC(C)C[C@H](NC(=O)[C@H](CCc1ccccc1)NC(=O)CN1CCOCC1)C(=O)N[C@@H](Cc1ccccc1)C(=O)N[C@@H](CC(C)C)C(=O)[C@@]1(C)CO1 [Carfilzomib]	33.1
COc1cc2nccc(Oc3ccc(NC(=O)NC4CC4)c(Cl)c3)c2cc1C(N)=O [Lenvatinib (E7080)] + CC(C)C[C@H](NC(=O)[C@H](CCc1ccccc1)NC(=O)CN1CCOCC1)C(=O)N[C@@H](Cc1ccccc1)C(=O)N[C@@H](CC(C)C)C(=O)[C@@]1(C)CO1 [Carfilzomib]	21.9
COc1cccc2c1C(=O)c1c(O)c3c(c(O)c1C2=O)C[C@@](O)(C(C)=O)C[C@@H]3O[C@H]1C[C@H](N)[C@H](O)[C@H](C)O1.Cl [Daunorubicin HCl] + CC(C)C[C@H](NC(=O)[C@H](CCc1ccccc1)NC(=O)CN1CCOCC1)C(=O)N[C@@H](Cc1ccccc1)C(=O)N[C@@H](CC(C)C)C(=O)[C@@]1(C)CO1 [Carfilzomib]	4.41
COc1cc2nccc(Oc3ccc(NC(=O)Nc4cc(C)on4)c(Cl)c3)c2cc1OC [Tivozanib (AV-951)] + CC(C)C[C@H](NC(=O)[C@H](CCc1ccccc1)NC(=O)CN1CCOCC1)C(=O)N[C@@H](Cc1ccccc1)C(=O)N[C@@H](CC(C)C)C(=O)[C@@]1(C)CO1 [Carfilzomib]	18.1
Cl.OC(CNCC(O)C1CCc2cc(F)ccc2O1)C1CCc2cc(F)ccc2O1 (stereo not given) [Nebivolol] + CC(C)C[C@H](NC(=O)[C@H](CCc1ccccc1)NC(=O)CN1CCOCC1)C(=O)N[C@@H](Cc1ccccc1)C(=O)N[C@@H](CC(C)C)C(=O)[C@@]1(C)CO1 [Carfilzomib]	21.2
C=C1C(=CC=C2CCCC3(C)C2CCC3C(C)CCCC(C)(C)O)CC(O)CC1O (stereo not given) [Calcitriol] + CC(C)C[C@H](NC(=O)[C@H](CCc1ccccc1)NC(=O)CN1CCOCC1)C(=O)N[C@@H](Cc1ccccc1)C(=O)N[C@@H](CC(C)C)C(=O)[C@@]1(C)CO1 [Carfilzomib]	19.1
CN(C)c1ccc(C(=C2C=CC(=[N+](C)C)C=C2)c2ccc(N(C)C)cc2)cc1.[Cl-] [Crystal Violet] + CC(C)C[C@H](NC(=O)[C@H](CCc1ccccc1)NC(=O)CN1CCOCC1)C(=O)N[C@@H](Cc1ccccc1)C(=O)N[C@@H](CC(C)C)C(=O)[C@@]1(C)CO1 [Carfilzomib]	6
COc1ccc(C[C@H](N)C(=O)N[C@@H]2[C@H](O)[C@H](n3cnc4c(N(C)C)ncnc43)O[C@@H]2CO)cc1.Cl.Cl [Puromycin dihydrochloride] + CC(C)C[C@H](NC(=O)[C@H](CCc1ccccc1)NC(=O)CN1CCOCC1)C(=O)N[C@@H](Cc1ccccc1)C(=O)N[C@@H](CC(C)C)C(=O)[C@@]1(C)CO1 [Carfilzomib]	5.17
